Results: PubChem BioAssay (NCI)
“And” between values parts separate entries of the source, which are not always exact repeats. Equal entries are not always repeated. Compounds without any hit were thinned out: in the full panel of roughly 83,000, 20% have a hit.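 Cells were grown in 96-well plates and exposed to the test compound at a single concentration for 48 hours; results are reported as percent growth, with values below 10 considered active.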 A number with no mark means an inactive call. The source made the active and inactive calls. Starred links: 1 amine or outer side, 2 acyl side, 3 side chain; linkers in the order of their positions; H or OH if unused. Positions of bridges follow the written chain, without caps; N, C: chain ends. Non-standard residues stand in square brackets, D forms with d. Residues, ends and D or L forms follow the SMILES beside them. Chains are numbered I, II in the order given. Actinocin(9to1) = Cc1c2oc3c(C)ccc(C(=O)[*:1])c3nc-2c(C(=O)[*:2])c(N)c1=O; aThr = C[C@H](O)[C@H](N)C(=O)O; NMeV = CN[C@H](C(=O)O)C(C)C; Sar = CNCC(=O)O

System: HCT-15 colon
Test: NCI-60 one-dose screen, 48 h (100 = growth as untreated, 0 = no growth, -100 = all killed)
Details: 10 µM

Row | Structure (SMILES) | growth
1 | N#C/C(=C1C=C/C(=N\O)C(Cl)=C\1)c1ccccc1 | 22.2%
2 | CN(C)CCC(=O)c1c[nH]c2ccccc12 | 110%
3 | O=c1[nH]cc(F)c(=O)[nH]1 | 48.1% and 51.4%
4 | CSc1ccc2c(c1)C(N1CCN(C)CC1)Cc1ccccc1S2 (stereo unspecified) | 10.3%
5 | COc1cc(C(C)(C)C)cc(OC)c1C(O)(c1c(OC)cc(C(C)(C)C)cc1OC)c1c(OC)cc(C(C)(C)C)cc1OC | -85.8% (active)
6 | S=c1[nH]nc(Cc2ccccc2)c(=S)[nH]1 | 102%
7 | O=C(/C(=C/c1ccccc1)CBr)c1ccccc1 | 47%
8 | Nc1ccc2cc(Br)c3ccccc3c2c1 | 33.2%
9 | CN1CCN(c2ccc3nc(-c4ccc5nc(-c6ccc(O)cc6)[nH]c5c4)[nH]c3c2)CC1 | 94.3%
10 | Cc1cc(NCCCN(C)C)c2ccc3c(ccc4c(NCCCN(C)C)cc(C)nc43)c2n1 | -34.6% (active)
11 | Cc1c2oc3c(C)ccc(C(=O)N[C@@H]4C(=O)N[C@H](C(C)C)C(=O)N5CCC[C@H]5C(=O)N(C)CC(=O)N(C)[C@@H](C(C)C)C(=O)O[C@H]4C)c3nc-2c(C(=O)N[C@@H]2C(=O)N[C@H](C(C)C)C(=O)N3CCC[C@H]3C(=O)N(C)CC(=O)N(C)[C@@H](C(C)C)C(=O)O[C@H]2C)c(N)c1=O (I: [aThr][dV]P[Sar][NMeV] / II: [aThr][dV]P[Sar][NMeV]; ester I:1-I:C, II:1-II:C; linker I:N-II:N via Actinocin(9to1)) | 2.4% (active)
12 | Cc1cnc(/C=N\NC(N)=S)c2cccc(N)c12 | 24.9%
13 | CCCCCCCCCCCCCCCCCN | 104%
14 | BrC/C=C/C[P+](c1ccccc1)(c1ccccc1)c1ccccc1 | 37.3%

System: HT29 colon
Test: as above
Details: 10 µM

Row | Structure (SMILES) | growth
15 | N#C/C(=C1C=C/C(=N\O)C(Cl)=C\1)c1ccccc1 | 23%
16 | CN(C)CCC(=O)c1c[nH]c2ccccc12 | 101%
17 | O=c1[nH]cc(F)c(=O)[nH]1 | 43.6% and 42.6%
18 | CSc1ccc2c(c1)C(N1CCN(C)CC1)Cc1ccccc1S2 (stereo unspecified) | -15.9% (active)
19 | COc1cc(C(C)(C)C)cc(OC)c1C(O)(c1c(OC)cc(C(C)(C)C)cc1OC)c1c(OC)cc(C(C)(C)C)cc1OC | -100% (active)
20 | S=c1[nH]nc(Cc2ccccc2)c(=S)[nH]1 | 97.4%
21 | O=C(/C(=C/c1ccccc1)CBr)c1ccccc1 | 83.7%
22 | Nc1ccc2cc(Br)c3ccccc3c2c1 | 87.9%
23 | CN1CCN(c2ccc3nc(-c4ccc5nc(-c6ccc(O)cc6)[nH]c5c4)[nH]c3c2)CC1 | 82.1%
24 | Cc1cc(NCCCN(C)C)c2ccc3c(ccc4c(NCCCN(C)C)cc(C)nc43)c2n1 | -50.9% (active)
25 | Cc1c2oc3c(C)ccc(C(=O)N[C@@H]4C(=O)N[C@H](C(C)C)C(=O)N5CCC[C@H]5C(=O)N(C)CC(=O)N(C)[C@@H](C(C)C)C(=O)O[C@H]4C)c3nc-2c(C(=O)N[C@@H]2C(=O)N[C@H](C(C)C)C(=O)N3CCC[C@H]3C(=O)N(C)CC(=O)N(C)[C@@H](C(C)C)C(=O)O[C@H]2C)c(N)c1=O (I: [aThr][dV]P[Sar][NMeV] / II: [aThr][dV]P[Sar][NMeV]; ester I:1-I:C, II:1-II:C; linker I:N-II:N via Actinocin(9to1)) | -24.1% (active)
26 | Cc1cnc(/C=N\NC(N)=S)c2cccc(N)c12 | 35.8%
27 | CCCCCCCCCCCCCCCCCN | 98.9%
28 | BrC/C=C/C[P+](c1ccccc1)(c1ccccc1)c1ccccc1 | 60%

System: SNB-75 CNS
Test: as above
Details: 10 µM

Row | Structure (SMILES) | growth
29 | N#C/C(=C1C=C/C(=N\O)C(Cl)=C\1)c1ccccc1 | 59.4%
30 | CN(C)CCC(=O)c1c[nH]c2ccccc12 | 99.8%
31 | O=c1[nH]cc(F)c(=O)[nH]1 | 73.5% and 90.2%
32 | CSc1ccc2c(c1)C(N1CCN(C)CC1)Cc1ccccc1S2 (stereo unspecified) | 0.687% (active)
33 | COc1cc(C(C)(C)C)cc(OC)c1C(O)(c1c(OC)cc(C(C)(C)C)cc1OC)c1c(OC)cc(C(C)(C)C)cc1OC | -94.1% (active)
34 | S=c1[nH]nc(Cc2ccccc2)c(=S)[nH]1 | 92.8%
35 | O=C(/C(=C/c1ccccc1)CBr)c1ccccc1 | 48.6%
36 | Nc1ccc2cc(Br)c3ccccc3c2c1 | 50%
37 | CN1CCN(c2ccc3nc(-c4ccc5nc(-c6ccc(O)cc6)[nH]c5c4)[nH]c3c2)CC1 | 54.9%
38 | Cc1cc(NCCCN(C)C)c2ccc3c(ccc4c(NCCCN(C)C)cc(C)nc43)c2n1 | -90% (active)
39 | Cc1c2oc3c(C)ccc(C(=O)N[C@@H]4C(=O)N[C@H](C(C)C)C(=O)N5CCC[C@H]5C(=O)N(C)CC(=O)N(C)[C@@H](C(C)C)C(=O)O[C@H]4C)c3nc-2c(C(=O)N[C@@H]2C(=O)N[C@H](C(C)C)C(=O)N3CCC[C@H]3C(=O)N(C)CC(=O)N(C)[C@@H](C(C)C)C(=O)O[C@H]2C)c(N)c1=O (I: [aThr][dV]P[Sar][NMeV] / II: [aThr][dV]P[Sar][NMeV]; ester I:1-I:C, II:1-II:C; linker I:N-II:N via Actinocin(9to1)) | -73.6% (active)
40 | Cc1cnc(/C=N\NC(N)=S)c2cccc(N)c12 | -2.85% (active)
41 | CCCCCCCCCCCCCCCCCN | 92.6%
